Experimental data as given in PubChem BioAssay.
Activity calls are given as the source filed them.

Columns and labels:
[1] = binders of probe aFSTL3 on microarray, primary screen, stem cell growth factor project, biochemical, small-molecule microarray, fluorescence 635/667 (AID 1064); conditions: higher = more signal;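 further: measures binding of the biotinylated anti-FSTL3 antibody to printed compounds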
[2] = binders from COS7 lysate, DM2A8 probe, primary screen, torsin A project, cell lysate, small-molecule microarray, fluorescence 635/667 (AID 1065); conditions: higher = more signal, COS7 lysate expressing mutant human TOR1A
[3] = binders of probe aFGF2 on microarray, primary screen, stem cell growth factor project, biochemical, small-molecule microarray, fluorescence 635/667 (AID 1067); conditions: higher = more signal;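 further: measures binding of biotinylated aFGF2 protein to printed compounds on slides; z-score merges feature fluorescence and signal-to-noise across triplicate slides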
[4] = binders of probe aFGF10 on microarray, primary screen, stem cell growth factor project, biochemical, small-molecule microarray, fluorescence 635/667 (AID 1071); conditions: higher = more signal;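 further: score merges 667 nm spot intensity and signal to noise from triplicate slides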
[5] = biological target: Neurogenic locus notch homolog protein 2 (Homo sapiens) (UniProt Q04721); assay: Notch2 binders on small-molecule microarrays, primary screen, biochemical, small-molecule microarray, 635 nm fluorescence, stem cell growth factors (AID 1073); conditions: Notch2 binding, higher = more signal
[6] = biological target: Pro-neuregulin-1, membrane-bound isoform (Homo sapiens) (UniProt Q02297); assay: NRG1 binders on small-molecule microarrays, primary screen, psychiatric disease protein project, biochemical, small-molecule microarray, fluorescence 635/667 (AID 1075); conditions: NRG1 binding, 635 nm fluorescence, higher = more signal;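 further: score combines 667 nm spot fluorescence with signal to noise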
[7] = system: Neuregulin-1 EGF-like domain; assay: binders of neuregulin-1 EGF-like domain, primary screen, biochemical, small-molecule microarray, 635 nm fluorescence (AID 1081); conditions: small-molecule microarray binding, higher = more signal;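 further: binding of the protein to compounds printed on small-molecule microarray slides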
[8] = FRG1 promoter luciferase signal modulators, primary screen, FRG1 inhibition for FSHD, cell-based, C2C12 myotubes, firefly/Renilla luciferase, luminescence (AID 1084); conditions: higher = more signal, called active from +8 up or from −8 down
[9] = binders of probe aFST on microarray, primary screen, stem cell growth factor project, biochemical, small-molecule microarray, fluorescence 635/667 (AID 1086); conditions: higher = more signal;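 further: score merges 667 nm fluorescence with signal-to-noise of each printed compound spot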
[10] = binders of probe aHhip on microarray, primary screen, stem cell growth factor project, biochemical, small-molecule microarray, fluorescence 635/667 (AID 1087); conditions: higher = more signal;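 further: score merges spot fluorescence at 667nm with spot signal to noise ratio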
[11] = system: PRMT1 (protein arginine N-methyltransferase 1); assay: PRMT1 binders on small-molecule microarrays, primary screen, biochemical, small-molecule microarray, 635 nm fluorescence (AID 1088); conditions: small-molecule microarray binding, higher = more signal;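 further: binding of Prmt1 protein to compounds spotted on small-molecule microarray slides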
[12] = yeast growth modulation, basal conditions, primary screen, YJM789 clinical isolate, OD600, 24 h (AID 1089);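 further: growth of clinical yeast isolate S. cerevisiae YJM 789 seeded 1000 cells per well; test concentration not given here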; conditions: S. cerevisiae YJM789 growth, higher = more signal, called active from +8 up or from −8 down
[13] = fission yeast growth modulation, primary screen, strain 972, OD600, 24 h, no modulator (AID 1090);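 further: basal condition with compound alone and no growth modifier present; test concentration not given here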; conditions: S. pombe 972 growth, higher = more signal, called active from +8 up or from −8 down
[14] = S. cerevisiae growth modulation with rapamycin, primary screen, strain BY4716, OD600, 96 h (AID 1091); conditions: higher = more signal, called active from +8 up or from −8 down; further: test concentration not given here
[15] = biological target: Torsin-1A-interacting protein 2 (Homo sapiens) (UniProt Q8NFQ8); assay: LULL1 binders on small-molecule microarray, primary screen, cell lysate, human LULL1 lysate, 635/667 nm fluorescence (AID 1092); conditions: hLULL1 lysate binding, 635 nm fluorescence, higher = more signal;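 further: probe is lysate of COS7 cells overexpressing human LULL1; score merges per-feature 667 nm fluorescence with signal-to-noise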
[16] = E. coli growth modulation, two-sided OD650, primary screen, E. coli filamentation project, strain DRC41, 24 h (AID 1093); conditions: OD650, 24 h, higher = more signal, called active from +8 up or from −8 down;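 further: MC1000 strain lacking acrAB efflux and sulA so SOS filamentation is blocked; test concentration not given here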
[17] = small-molecule microarray binders of probe aLefty2, primary screen, biochemical, biotinylated probe, 635/667 nm fluorescence (AID 1094); conditions: higher = more signal;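 further: score merges spot fluorescence near 667 nm with spot signal-to-noise ratio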
[18] = system: Noggin (protein binding on small-molecule microarray); assay: Noggin binders on small-molecule microarray, primary screen, biochemical, 635/667 nm fluorescence (AID 1095); conditions: 635 nm fluorescence, higher = more signal;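 further: score merges 667 nm feature fluorescence with signal to noise over triplicate slides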
[19] = biological target: Neurogenic locus notch homolog protein 3 (Homo sapiens) (UniProt Q9UM47); assay: NOTCH3 binders on small-molecule microarray, primary screen, biochemical, 635/667 nm fluorescence (AID 1096); conditions: NOTCH3 binding, 635 nm fluorescence, higher = more signal
[20] = small-molecule microarray binders of probe aEGFR, primary screen, biochemical, biotinylated probe, 635/667 nm fluorescence (AID 1097); conditions: higher = more signal;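 further: probe is a biotinylated anti-EGFR antibody binding compounds printed on slides; score combines fluorescence near 667 nm and signal to noise of each spot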

Torsin-1A-interacting protein 2 (Homo sapiens), sequence (Q8NFQ8 whole entry, looked up): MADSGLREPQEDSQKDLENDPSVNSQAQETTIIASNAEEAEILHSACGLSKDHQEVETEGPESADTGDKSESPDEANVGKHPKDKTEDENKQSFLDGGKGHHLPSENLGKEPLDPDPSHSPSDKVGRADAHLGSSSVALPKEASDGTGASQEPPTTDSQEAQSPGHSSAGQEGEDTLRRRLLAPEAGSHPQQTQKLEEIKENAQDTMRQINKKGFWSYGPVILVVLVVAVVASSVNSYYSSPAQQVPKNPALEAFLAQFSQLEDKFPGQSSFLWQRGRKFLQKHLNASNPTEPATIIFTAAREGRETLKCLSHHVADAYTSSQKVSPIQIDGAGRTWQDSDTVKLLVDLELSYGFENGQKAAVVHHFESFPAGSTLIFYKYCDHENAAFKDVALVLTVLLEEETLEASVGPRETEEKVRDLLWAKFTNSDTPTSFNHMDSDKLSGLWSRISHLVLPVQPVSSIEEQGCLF
Pro-neuregulin-1, membrane-bound isoform (Homo sapiens), sequence (Q02297 whole entry, looked up, the tested form may be a part, canonical isoform): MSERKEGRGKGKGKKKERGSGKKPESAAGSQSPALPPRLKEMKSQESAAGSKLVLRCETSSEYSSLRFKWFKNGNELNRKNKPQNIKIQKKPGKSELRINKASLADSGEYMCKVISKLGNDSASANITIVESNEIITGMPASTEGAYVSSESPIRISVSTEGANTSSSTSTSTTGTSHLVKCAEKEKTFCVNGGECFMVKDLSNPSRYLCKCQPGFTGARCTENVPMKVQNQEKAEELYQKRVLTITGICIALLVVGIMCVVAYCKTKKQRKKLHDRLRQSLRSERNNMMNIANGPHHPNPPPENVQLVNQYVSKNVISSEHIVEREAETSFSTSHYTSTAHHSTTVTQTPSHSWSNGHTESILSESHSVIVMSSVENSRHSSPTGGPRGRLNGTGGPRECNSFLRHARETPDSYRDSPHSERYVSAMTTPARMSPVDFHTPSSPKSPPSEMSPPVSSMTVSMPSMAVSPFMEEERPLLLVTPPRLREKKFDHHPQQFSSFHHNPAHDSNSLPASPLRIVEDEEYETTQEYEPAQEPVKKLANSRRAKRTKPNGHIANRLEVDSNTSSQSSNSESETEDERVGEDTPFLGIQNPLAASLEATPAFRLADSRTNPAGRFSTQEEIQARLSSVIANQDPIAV
Neurogenic locus notch homolog protein 2 (Homo sapiens), sequence (Q04721 whole entry, looked up, canonical isoform): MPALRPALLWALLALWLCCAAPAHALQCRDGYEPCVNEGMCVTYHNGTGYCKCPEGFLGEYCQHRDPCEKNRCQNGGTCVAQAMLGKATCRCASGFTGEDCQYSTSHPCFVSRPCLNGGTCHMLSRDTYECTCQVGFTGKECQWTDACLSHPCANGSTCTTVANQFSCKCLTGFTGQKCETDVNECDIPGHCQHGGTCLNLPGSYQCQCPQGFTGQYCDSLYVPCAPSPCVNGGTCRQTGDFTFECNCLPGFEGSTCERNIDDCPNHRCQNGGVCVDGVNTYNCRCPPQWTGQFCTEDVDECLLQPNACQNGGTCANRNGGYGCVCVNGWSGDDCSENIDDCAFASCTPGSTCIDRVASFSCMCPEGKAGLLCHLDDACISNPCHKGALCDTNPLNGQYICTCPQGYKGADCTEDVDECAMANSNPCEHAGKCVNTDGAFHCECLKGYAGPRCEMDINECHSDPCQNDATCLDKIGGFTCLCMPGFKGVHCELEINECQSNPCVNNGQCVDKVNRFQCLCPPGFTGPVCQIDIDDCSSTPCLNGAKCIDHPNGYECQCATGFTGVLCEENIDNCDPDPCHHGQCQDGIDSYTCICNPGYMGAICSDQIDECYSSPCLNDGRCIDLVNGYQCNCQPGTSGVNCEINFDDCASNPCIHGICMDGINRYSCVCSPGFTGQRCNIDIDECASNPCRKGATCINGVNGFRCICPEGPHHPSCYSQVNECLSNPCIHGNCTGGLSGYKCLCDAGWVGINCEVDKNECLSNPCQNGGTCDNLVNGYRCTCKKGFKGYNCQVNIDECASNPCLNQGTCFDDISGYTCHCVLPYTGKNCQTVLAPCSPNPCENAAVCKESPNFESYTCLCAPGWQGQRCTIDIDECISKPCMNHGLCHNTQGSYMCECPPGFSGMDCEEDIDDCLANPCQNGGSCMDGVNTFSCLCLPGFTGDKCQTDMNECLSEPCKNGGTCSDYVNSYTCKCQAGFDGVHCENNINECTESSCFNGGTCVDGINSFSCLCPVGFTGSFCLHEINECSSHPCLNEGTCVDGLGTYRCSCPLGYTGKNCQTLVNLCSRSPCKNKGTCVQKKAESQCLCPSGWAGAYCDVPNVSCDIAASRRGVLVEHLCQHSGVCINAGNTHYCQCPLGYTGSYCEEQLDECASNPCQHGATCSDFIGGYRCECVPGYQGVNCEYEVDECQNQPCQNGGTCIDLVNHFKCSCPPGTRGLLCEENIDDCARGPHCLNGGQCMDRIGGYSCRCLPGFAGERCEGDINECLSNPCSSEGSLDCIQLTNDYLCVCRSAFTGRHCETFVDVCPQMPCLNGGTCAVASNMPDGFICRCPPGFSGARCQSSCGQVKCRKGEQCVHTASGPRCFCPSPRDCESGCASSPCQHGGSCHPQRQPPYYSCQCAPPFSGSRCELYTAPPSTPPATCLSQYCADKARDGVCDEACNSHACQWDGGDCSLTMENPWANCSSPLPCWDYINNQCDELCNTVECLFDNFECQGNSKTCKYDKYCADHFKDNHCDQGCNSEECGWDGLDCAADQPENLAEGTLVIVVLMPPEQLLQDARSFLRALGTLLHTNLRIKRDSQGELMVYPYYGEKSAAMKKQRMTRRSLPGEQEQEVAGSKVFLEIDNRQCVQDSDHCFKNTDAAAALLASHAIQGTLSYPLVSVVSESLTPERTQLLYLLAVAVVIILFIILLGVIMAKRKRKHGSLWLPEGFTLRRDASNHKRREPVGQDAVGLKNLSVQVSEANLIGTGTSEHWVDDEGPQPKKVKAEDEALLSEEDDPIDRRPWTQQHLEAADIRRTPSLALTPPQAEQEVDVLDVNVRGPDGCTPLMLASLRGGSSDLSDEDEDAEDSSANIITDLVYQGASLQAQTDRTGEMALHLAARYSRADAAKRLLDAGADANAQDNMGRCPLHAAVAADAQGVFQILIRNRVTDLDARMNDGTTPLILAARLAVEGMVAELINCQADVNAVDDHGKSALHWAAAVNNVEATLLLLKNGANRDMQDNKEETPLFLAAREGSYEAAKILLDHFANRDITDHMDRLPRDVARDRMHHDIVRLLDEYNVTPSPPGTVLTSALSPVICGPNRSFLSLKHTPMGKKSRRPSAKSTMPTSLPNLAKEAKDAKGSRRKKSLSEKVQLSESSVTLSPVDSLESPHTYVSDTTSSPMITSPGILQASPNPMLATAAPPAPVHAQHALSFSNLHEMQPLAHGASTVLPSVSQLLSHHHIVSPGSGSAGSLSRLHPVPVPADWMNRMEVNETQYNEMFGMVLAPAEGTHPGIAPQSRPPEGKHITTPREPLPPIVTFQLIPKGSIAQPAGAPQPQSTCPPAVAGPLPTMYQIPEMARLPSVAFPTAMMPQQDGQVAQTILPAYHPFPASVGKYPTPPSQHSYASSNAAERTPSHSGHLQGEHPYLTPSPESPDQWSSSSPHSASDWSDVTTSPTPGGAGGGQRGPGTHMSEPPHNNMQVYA

Compound | composite z-score [1] | composite z-score [2] | composite z-score [3] | composite z-score [4] | composite z-score [5] | composite z-score [6] | composite z-score [7] | z-score [8] | composite z-score [9] | composite z-score [10] | composite z-score [11] | z-score [12] | z-score [13] | z-score [14] | composite z-score [15] | z-score [16] | composite z-score [17] | composite z-score [18] | composite z-score [19] | composite z-score [20]
O=C(O)[C@H]1C[C@H]2C(=O)N3CCC[C@H]3C(=O)N2[C@H]1c1cccc(OCCO)c1 | 0.376 | 0.812 | -0.0985 | 0.178 | -0.237 | 0.337 | 1.25 | 6.19 (inactive) | -0.0791 | 0.176 | 1.04 | -0.187 (inactive) | -0.391 (inactive) | 0.0709 (inactive) | 2.55 | 0.849 (inactive) | 0.027 | 0.287 | 0.237 | -0.109
O=C1c2ccccc2[C@](Cc2ccccc2I)(C(=O)NCCN2CCOCC2)[C@H](c2ccc(CO)cc2)N1Cc1ccccc1 | -0.0634 | 0.783 | -0.0356 | 0.699 | 1.33 | 1.1 | 1.33 | -3.84 (inactive) | 0.983 | 0.519 | 1.52 | 0.189 (inactive) | 0.0239 (inactive) | -0.477 (inactive) | 2.8 | 0.47 (inactive) | 0.182 | 0.406 | 1.08 | 0.225
CCOc1cc(C(O)C2C=CC3C(=O)N(C4CCCCC4)C(=O)C3N2Nc2ccc(OC)cc2)ccc1O (stereo not given) | 0.26 | 0.456 | 0.0465 | 0.339 | 1.64 | 1.72 | 1.28 | 1.79 (inactive) | 0.775 | -0.132 | 1.17 | -0.344 (inactive) | -0.118 (inactive) | -0.129 (inactive) | 3.21 | -0.0874 (inactive) | 0.0252 | 0.163 | 1.05 | 0.0295
CCCCN1CC=CC23O[C@@H]4/C=C\CCC(C)OC(=O)C4[C@H]2C(=O)N(CCCCCCO)[C@@H]3C1=O (stereo not given in full) | 0.666 | 0.345 | -0.0712 | 0.867 | -0.625 | 0.272 | 1.59 | 0.189 (inactive) | -0.213 | -0.119 | -0.969 | -0.287 (inactive) | -0.737 (inactive) | 0.045 (inactive) | 1.4 | 0.272 (inactive) | -0.212 | -0.806 | -0.407 | -0.313
Cc1ccc(S[C@]2(C(=O)NC(C)C)CC(=O)N(C3Cc4ccccc4C3)[C@@H]2c2ccc(CO)cc2I)cc1 | 0.125 | -0.869 | -0.216 | -0.667 | -0.853 | 1.06 | 0.381 | -1.85 (inactive) | -0.654 | -0.858 | 0.871 | -0.801 (inactive) | -2.68 (inactive) | -0.0369 (inactive) | 3.32 | 0.733 (inactive) | -0.0131 | -0.0975 | -0.505 | -0.37
CC(C)C[C@@H]1NC(=O)[C@H]2C[C@@H](C(=O)NCCCCCC[N+](C)(C)C)[C@@H](c3cccc(OCCO)c3)N2C1=O | -0.183 | 0.121 | -0.152 | -0.214 | -0.356 | -0.0252 | 1.34 | 4.18 (inactive) | -0.601 | -0.134 | 1.13 | -1.15 (inactive) | -0.455 (inactive) | -0.794 (inactive) | 2.49 | 0.319 (inactive) | -0.166 | 1.47 | 1.07 | 0.038
COC1(C)CN(Cc2ccccc2Br)[C@H](/C=C/c2ccccc2)[C@H](Cc2ccccc2)O1 (stereo not given in full) | -0.366 | 0.115 | -0.194 | -0.0452 | -0.669 | -0.435 | -0.426 | -0.916 (inactive) | -0.317 | 0.0373 | -0.355 | -0.0969 (inactive) | 0.239 (inactive) | 0.243 (inactive) | -0.92 | 1.07 (inactive) | -0.231 | -0.391 | -0.789 | -0.159
C=C(/C(=C/C[C@@H](OC(=O)c1ccncc1)c1ccc(OCCO)cc1)c1cc(C(=O)OC)ccc1OC)C(C)C | -0.445 | 1.24 | -0.139 | 0.93 | 0.833 | 0.679 | 1.13 | 0.317 (inactive) | 0.0136 | -0.399 | 1.48 | 0.412 (inactive) | 0.252 (inactive) | 0.339 (inactive) | 1.32 | 0.681 (inactive) | -0.317 | 0.89 | 1.1 | -0.0509
CC(C)C(=C=CC[C@@H](O)c1ccccc1OCCO)C[C@@H](O)COCc1ccccc1 | -0.248 | 0.399 | -0.072 | 0.729 | 0.429 | 1.13 | 0.865 | -3.84 (inactive) | 0.592 | -0.199 | 1.29 | -19.2 (active) | -20.5 (active) | -3.68 (inactive) | 1.16 | 1.44 (inactive) | -0.139 | 1.24 | 0.388 | 0.001
O=C1O[C@@H](c2ccccc2)[C@@H](c2ccccc2)N2[C@@H](c3ccccc3OCCO)[C@]3(C(=O)Nc4ccc(C#CCCO)cc43)[C@@H](C(=O)Nc3nc4ccccc4s3)[C@H]12 | -0.0348 | 0.74 | -0.0165 | 1.07 | 1.36 | 1.5 | 1.3 | -2.4 (inactive) | 0.73 | 0.28 | 1.55 | 1.49 (inactive) | -0.487 (inactive) | 3.2 (inactive) | 2.64 | 1.59 (inactive) | 0.259 | 0.448 | 1.05 | 0.131
